GC-B act – human GC-B receptor activators, primary screen, HEK293 GC-B cells, cGMP TR-FRET, EC30 CNP; Atrial natriuretic peptide receptor 2 (Homo sapiens), P20594; 0% at EC30 CNP, 100% saturating CNP; activation, % at 10 µM; hit rate 0.11% among 370,000; AID 1920062, 2024;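 active = activation at 10 µM reaching about 35% in either raw or pattern-adjusted values, limit read from the data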
GC-A act – GC-A stimulated cGMP production enhancers – HEK293 GC-A cells, cGMP TR-FRET, EC30 ANP, primary screen; Atrial natriuretic peptide receptor 1 (Homo sapiens), P16066; 0% at EC30 ANP, 100% saturating ANP; activation, % at 10 µM; hit rate 0.14% among 370,000; in the data active = activation above about 40%
aDG glyco act – activators of alpha-DG glycosylation, primary screen, uHTS, Pro5-aDG cells, AlphaScreen. alpha-DG glycosylation AlphaScreen (IIH6); 0% Pro5, 100% B10-LARGE cell signal. hit rate 0.22% among 360,000. AID 624168, 2012. activation, % at 10 µM;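 active = activation of at least 8% versus controls, or a plate z-score of at least 8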;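 also: Pro5 are CHO cells carrying HIG-tagged alpha-DG that lacks glycosylation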
FAS-TE inh – FAS thioesterase domain inhibitors, primary screen, biochemical, fluorescence intensity, uHTS; Fatty acid synthase (Homo sapiens), P49327; recombinant FAS-TE, OMFH fluorogenic substrate, fluorescence endpoint; inhibition, % at 15 µM; hit rate 0.67% among 360,000; AID 602261, 2012;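 active = compounds whose normalised, plate-corrected inhibition of enzyme fluorescence in the single-dose primary screen is 50% or more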;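 also: 0% = DMSO with enzyme and 100% = substrate without enzyme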
Target sequence (P49327 whole entry, looked up, the tested form may be a part): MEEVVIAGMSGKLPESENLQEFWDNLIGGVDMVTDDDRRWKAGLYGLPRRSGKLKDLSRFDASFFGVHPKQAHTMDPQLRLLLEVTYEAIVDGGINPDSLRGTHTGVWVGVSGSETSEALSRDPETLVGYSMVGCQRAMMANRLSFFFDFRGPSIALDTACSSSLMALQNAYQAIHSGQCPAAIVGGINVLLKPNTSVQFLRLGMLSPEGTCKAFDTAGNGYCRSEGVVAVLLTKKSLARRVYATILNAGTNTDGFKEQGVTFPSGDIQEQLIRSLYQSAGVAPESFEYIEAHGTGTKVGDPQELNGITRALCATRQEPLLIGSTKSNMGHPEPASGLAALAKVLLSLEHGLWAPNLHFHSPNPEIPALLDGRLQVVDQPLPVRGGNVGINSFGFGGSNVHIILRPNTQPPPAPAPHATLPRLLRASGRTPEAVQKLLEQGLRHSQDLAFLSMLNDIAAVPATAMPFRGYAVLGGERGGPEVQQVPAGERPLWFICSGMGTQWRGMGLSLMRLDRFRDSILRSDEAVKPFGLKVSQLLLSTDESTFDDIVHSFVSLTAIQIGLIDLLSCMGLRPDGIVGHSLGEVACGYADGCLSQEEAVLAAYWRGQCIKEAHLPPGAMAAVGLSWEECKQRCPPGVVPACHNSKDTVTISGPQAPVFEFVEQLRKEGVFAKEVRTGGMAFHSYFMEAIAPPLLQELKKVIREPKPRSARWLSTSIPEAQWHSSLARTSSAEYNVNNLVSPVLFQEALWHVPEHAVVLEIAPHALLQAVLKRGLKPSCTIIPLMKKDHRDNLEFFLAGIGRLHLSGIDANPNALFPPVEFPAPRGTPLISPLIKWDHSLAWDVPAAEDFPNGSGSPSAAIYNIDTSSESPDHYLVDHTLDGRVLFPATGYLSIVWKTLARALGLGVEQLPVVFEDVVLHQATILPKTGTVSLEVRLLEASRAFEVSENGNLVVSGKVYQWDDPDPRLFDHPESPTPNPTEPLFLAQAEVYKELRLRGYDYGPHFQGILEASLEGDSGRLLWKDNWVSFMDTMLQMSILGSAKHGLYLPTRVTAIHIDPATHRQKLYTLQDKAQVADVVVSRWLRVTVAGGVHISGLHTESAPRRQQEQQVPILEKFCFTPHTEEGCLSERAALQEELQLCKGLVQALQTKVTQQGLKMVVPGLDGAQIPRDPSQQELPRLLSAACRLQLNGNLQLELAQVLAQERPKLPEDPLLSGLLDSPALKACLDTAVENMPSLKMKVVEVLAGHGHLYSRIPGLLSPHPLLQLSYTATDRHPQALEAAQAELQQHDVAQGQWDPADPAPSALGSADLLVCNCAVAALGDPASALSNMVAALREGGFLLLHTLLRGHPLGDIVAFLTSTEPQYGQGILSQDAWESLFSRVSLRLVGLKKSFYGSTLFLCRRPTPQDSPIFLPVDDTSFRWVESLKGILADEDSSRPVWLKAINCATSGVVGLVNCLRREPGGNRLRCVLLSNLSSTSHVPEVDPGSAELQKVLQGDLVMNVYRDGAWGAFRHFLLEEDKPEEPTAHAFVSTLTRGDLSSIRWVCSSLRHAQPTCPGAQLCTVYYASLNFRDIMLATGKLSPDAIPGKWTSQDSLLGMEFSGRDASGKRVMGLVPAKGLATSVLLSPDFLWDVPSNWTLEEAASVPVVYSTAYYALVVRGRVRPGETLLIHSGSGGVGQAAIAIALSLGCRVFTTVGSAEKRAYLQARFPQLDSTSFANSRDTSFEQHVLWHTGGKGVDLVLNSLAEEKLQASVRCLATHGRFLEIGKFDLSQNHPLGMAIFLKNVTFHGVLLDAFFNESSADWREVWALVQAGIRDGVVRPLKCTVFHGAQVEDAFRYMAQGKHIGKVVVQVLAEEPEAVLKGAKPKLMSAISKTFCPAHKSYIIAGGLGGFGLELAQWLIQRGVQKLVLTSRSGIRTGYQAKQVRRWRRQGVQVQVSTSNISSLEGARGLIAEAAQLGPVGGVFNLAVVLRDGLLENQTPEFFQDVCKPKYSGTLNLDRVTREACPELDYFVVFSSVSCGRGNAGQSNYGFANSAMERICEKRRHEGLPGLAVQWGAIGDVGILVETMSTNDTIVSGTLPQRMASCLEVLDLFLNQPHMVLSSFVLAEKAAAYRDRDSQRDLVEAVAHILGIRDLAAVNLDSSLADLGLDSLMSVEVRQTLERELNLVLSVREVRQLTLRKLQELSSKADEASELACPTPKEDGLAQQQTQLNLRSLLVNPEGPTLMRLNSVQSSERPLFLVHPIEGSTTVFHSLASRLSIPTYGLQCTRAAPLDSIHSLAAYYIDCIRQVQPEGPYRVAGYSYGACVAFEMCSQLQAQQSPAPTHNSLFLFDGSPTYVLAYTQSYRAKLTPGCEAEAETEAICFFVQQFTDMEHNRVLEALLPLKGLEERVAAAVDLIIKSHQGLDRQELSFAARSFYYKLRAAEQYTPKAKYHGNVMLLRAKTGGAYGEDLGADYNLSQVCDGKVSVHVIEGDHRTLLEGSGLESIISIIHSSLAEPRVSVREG
* = called active by the depositor; · = no result shown. An excerpt weighted towards active compounds, which were near 1.1% of everything screened.

SMILES	GC-B act	GC-A act	aDG glyco act	FAS-TE inh
O=C(NNC(=O)c1ccc([N+](=O)[O-])o1)c1ccccc1	3.5	-1.3	1.1	-5.7
CC(C)CC(COCc1ccc([N+](=O)[O-])cc1)N1CCN(C(=O)c2ccc(C(F)(F)F)cc2)CCC1=O (stereo not drawn)	-1.2	-1.1	0.3	56.8*
Cc1ccccc1Oc1nc(-c2ccccn2)nc2ccccc12	-6.8	-15.4	2.1*	10.1
Cc1cc(NC(=O)COC(=O)COc2ccc(C(=O)c3ccccc3)cc2)no1	-1.1	63.7*	-0.1	-2.2
CC(Oc1ccc(Cl)cc1Cl)c1nc(-c2ccc(NC(=O)c3cccnc3)cc2)no1 (stereo not drawn)	1.9	-1.6	14.4*	19.5
Nc1nc2c(ncn2[C@@H]2O[C@H](C(=O)NCCCN3CCCC3=O)[C@@H](O)[C@H]2O)c(=O)[nH]1	45.3*	48.9*	·	·
CC(C)c1ccc(/C=c2\sc3nc(-c4ccncc4)nn3c2=O)cc1	-18.4	41.0*	-0.1	-8.8
CC(C)NC(=O)Nc1ccc2c(c1)C(=O)N([C@@H](C)CO)C[C@@H](C)[C@H](CN(C)Cc1ccccc1)OCCCC[C@H](C)O2	4.8	0.3	-0.1	-2.9
CN(C)[C@@H]1CCN(c2ccc3c(c2)O[C@H]2CCN(C2)S3(=O)=O)C1	-2.1	2.5	·	·
Cc1cnc(NC(=O)C2CC(=O)N(c3cccc(Cl)c3)C2)s1 (stereo not drawn)	37.1*	14.3	-0.5	2.3
C=CC[C@H](CC(=O)NCCO)C(=O)NC[C@@H](OC(=O)[C@@H](CC=C)CC(=O)OC(C)(C)C)c1ccccc1	68.7*	-8.0	-0.1	-8.1
CC[C@]12c3[nH]c4cc(-c5ccco5)ccc4c3CCN1C(=O)[C@@H](CC(=O)NCCCN(C)C)C[C@@H]2C(=O)N1CCN(C(=O)C2CC2)CC1	1.9	1.3	0.3	-3.6
O=[N+]([O-])c1nn(-c2ccc(Cl)cc2)n(O)c1=NCc1cccnc1	-6.7	40.8*	0.0	-8.0
CCN1CCN(S(=O)(=O)c2ccc(Cl)c(C(=O)N(C)Cc3ccc(F)cc3)c2)CC1	-1.9	0.0	0.3	-4.4
COc1ccc(CN(C(=S)Nc2ccccc2)C2CC(=O)N(c3ccc(F)cc3)C2=O)cc1 (stereo not drawn)	6.6	2.1	0.0	21.6
Cc1cc2nnc(SCC(=O)Nc3cc(S(=O)(=O)N4CCOCC4)ccc3Cl)n2c2ccccc12	-2.8	-0.9	0.0	13.3
O=C(NC1CCCc2c1cnn2-c1ccc(F)cc1F)c1cccs1 (stereo not drawn)	2.5	-0.9	·	·
O=C1C=C(c2c(O)ccc3ccccc23)c2ccccc2C1=O	48.9*	44.0*	-0.2	11.3
CCCOc1ccccc1N/C(=N\S(=O)(=O)c1ccc(C)cc1)Nc1nc(C)cc(C)n1	53.6*	45.3*	0.1	25.1
COc1ccccc1NS(=O)(=O)c1cccc(C(=O)N/N=C/c2ccccc2OCC(=O)O)c1	0.7	-4.0	0.1	-3.1
COC(=O)C1=C(C)N(Cc2ccccc2C(F)(F)F)C(=NCc2ccc3c(c2)OCO3)NC1CCc1ccccc1 (stereo not drawn)	-21.5	-16.9	·	·
CCCCN1/C(=C/c2ccc3ccccc3[n+]2CC)Sc2ccccc21	·	·	8.4*	-34.0
Cc1csc(SCC(=O)N(C)C2CCS(=O)(=O)C2)n1 (stereo not drawn)	90.4*	4.9	0.1	-7.4
CCN1C(=S)N[C@@H](c2ccccc2)C(C(=O)OC)=C1C	45.9*	34.6	0.4	-7.2
N/C(=N\OC(=O)c1ccc(Cl)c([N+](=O)[O-])c1)c1ccccc1	-3.7	46.3*	0.6	21.9
SMILES	GC-B act	GC-A act	aDG glyco act	FAS-TE inh
C[C@@H]1CN([C@H](C)CO)C(=O)c2cc(NC(=O)Nc3cccc4ccccc34)ccc2O[C@H]1CN(C)Cc1ccc(C(F)(F)F)cc1	-7.1	1.3	0.1	9.3
Cc1cccc([C@@H]2[C@@H]3C(=O)N(Cc4ccccc4)C(=O)[C@@H]3[C@]3(CC(C)C)C(=O)N(c4cccc(Br)c4)C(=O)N23)c1	·	·	0.2	88.5*
CCOc1cc(/C=N\NC(=O)c2ccc(NC(=O)C(C)(C)C)cc2)ccc1OC(=O)c1cccc(C)c1	4.2	-8.3	-0.1	24.4
O=C1[C@H]2[C@@H](c3ccc(F)cc3)N3C(=O)N(c4ccc(Br)cc4)C(=O)[C@@]3(Cc3ccc(Cl)cc3)[C@H]2C(=O)N1C1CCCCC1	4.3	-3.6	1.0	93.5*
Nc1[nH]c(C(=O)c2ccccc2)c(-c2ccc(Cl)cc2)c1C(=O)NCCC1=CCCCC1	6.4	-8.8	·	·
CCNC1=C(Cl)C(=O)c2ccccc2C1=O	-4.8	-3.5	11.6*	-1.6
COC(=O)N1C(=O)[C@@](c2ccccc2)(C(C)C)N1C(=O)OC	·	·	-0.2	0.6
CCCC1CCC2(CCC(=O)N2CCOC)CC1 (stereo not drawn)	-11.4	3.2	·	·
Cc1ccc(-c2nnc(NC3CCCCC3)c3ccccc23)cc1S(=O)(=O)N1CCN(C)CC1	9.4	8.8	1.1	6.2
CN(C)C=Nc1ncc2c3ccccc3n(Cc3ccccc3)c2c1C#N	35.4*	45.7*	0.3	20.4
O=C1[C@H]2[C@@H](c3ccc(Cl)cc3)N3C(=O)N(c4cccc(Cl)c4)C(=O)[C@@]3(Cc3ccccc3)[C@H]2C(=O)N1C1CCCCC1	-4.2	-5.6	0.1	93.6*
C=C(C)[C@@H]1CC2=C(OC)C(CC=C(C)C)(CC=C(C)C)C(=O)C(C(=O)c3ccccc3)=C2O1	-15.3	-17.1	·	·
COC(=O)c1ccc2nc(-c3ccco3)c(Cc3cccc(F)c3)n2c1	41.7*	28.7	0.0	-9.2
Cc1ccc(-c2ccc(/C=N/NC(N)=S)o2)cc1	-22.1	-28.6	0.7	18.2
Cc1ccc(C(=O)CCS(=O)(=O)c2ccc(Cl)cc2)cc1	-9.6	52.4*	0.2	-0.9
COC(=O)c1cc(-c2cc3ccccc3o2)c(=O)n2c1CCC2	-2.6	6.9	·	·
COC(=O)C1CN(CCO)CCS(=O)(=O)N1Cc1cn(Cc2ccc(C)cc2)nn1 (stereo not drawn)	6.3	0.3	·	·
CCn1c(SCC(=O)Nc2ccc(S(=O)(=O)Nc3cc(C)nc(C)n3)cc2)nc2sc(C)c(C)c2c1=O	-2.1	3.4	·	·
Cc1ccc(S(=O)(=O)Nc2cc(C(=O)O)ccc2N2CCC(C)CC2)cc1C	-5.1	2.1	·	·
CN(c1ccc(O)cc1)c1nc(O)c(C2=c3ccccc3=NC2=O)s1	-5.5	40.7*	-0.3	1.3
COC(=O)COc1ccc2c(-c3ccc(OC)cc3)cc(=O)oc2c1	22.5	60.9*	-0.1	-1.0
COC(=O)CNC(=O)COC(=O)c1ccc(OC)c([N+](=O)[O-])c1	0.4	-1.6	-0.1	-2.8
O=C(N[C@H]1CCCCNC1=O)c1cc(COc2ccc(F)cc2F)on1	5.6	65.9*	0.2	-2.9
Fc1ccccc1CNc1nc(-c2cccnc2)nc2ccccc12	35.8*	31.6	-0.2	5.9
Cc1ccc(C(=O)CCS(=O)(=O)c2ccc(F)cc2)cc1	-6.1	52.5*	2.1	0.3
O=C(O)c1cc([N+](=O)[O-])c(Sc2nc3ccccc3[nH]2)c([N+](=O)[O-])c1	7.7	3.6	0.1	8.1

High-throughput results deposited in PubChem BioAssay by Sanford-Burnham Center for Chemical Genomics.
